Results reported in PubChem BioAssay (EPA / NIEHS).
Activity calls are given as the source filed them. The calls were made as follows: active = hit-call score of the fitted dose curve at least 0.9, where 1 is the maximum; inactive = score below 0.9.

Key:
[1] = read-out: Tissue plasminogen activator (tPA), PLAT (gene 5327); test: BSK_BE3C_tPA: BioMAP Diversity Plus: BE3C Assay for Tissue plasminogen activator (tPA) Biomarker Activity (AID 2283041); details: primary human bronchial epithelial cells; actives raise or lower the signal
Method in brief: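 Human primary bronchial epithelial cells were dosed with chemical and tPA biomarker levels measured by ELISA 24 hours later. Activity was fitted bidirectionally against DMSO as negative control and baseline.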

[2] = read-out: Interleukin-8 (IL8), CXCL8 (gene 3576); test: BSK_CASM3C_IL8: BioMAP Diversity Plus: CASM3C Assay for Interleukin-8 (IL8) Biomarker Activity (AID 2283042); details: primary human coronary artery smooth muscle cells; actives raise or lower the signal;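 also: IL-8 protein level quantified by ELISA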
[3] = read-out: Human Leukocyte Antigen - DR isotype (HLADR), HLA-DRA (gene 3122); test: BSK_CASM3C_HLADR: BioMAP Diversity Plus: CASM3C Assay for Human Leukocyte Antigen - DR isotype (HLADR) Biomarker Activity (AID 2283043); details: primary human coronary artery smooth muscle cells; actives raise or lower the signal;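 also: cell-surface HLA-DR protein level quantified by ELISA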
[4] = read-out: Macrophage colony-stimulating factor (MCSF), CSF1 (gene 1435); test: BSK_CASM3C_MCSF: BioMAP Diversity Plus: CASM3C Assay for Macrophage colony-stimulating factor (MCSF) Biomarker Activity (AID 2283044); details: primary human coronary artery smooth muscle cells; actives raise or lower the signal;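 also: M-CSF protein amount quantified by ELISA after 24 h exposure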
[5] = read-out: Low-density lipoprotein receptor (LDLR), LDLR (gene 3949); test: BSK_CASM3C_LDLR: BioMAP Diversity Plus: CASM3C Assay for Low-density lipoprotein receptor (LDLR) Biomarker Activity (AID 2283045); details: primary human coronary artery smooth muscle cells; actives raise or lower the signal;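 also: LDLR protein level on the cell surface quantified by ELISA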
[6] = read-out: Monocyte Chemoattractant Protein-1 (MCP1), CCL2 (gene 6347); test: BSK_CASM3C_MCP1: BioMAP Diversity Plus: CASM3C Assay for Monocyte Chemoattractant Protein-1 (MCP1) Biomarker Activity (AID 2283046); details: primary human coronary artery smooth muscle cells; actives raise or lower the signal;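 also: MCP-1 level quantified by ELISA 24 h after dosing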
[7] = BSK_CASM3C_Proliferation: Cell Proliferation Assessment in the BioMAP Diversity Plus: CASM3C Assay (AID 2283047); details: primary human coronary artery smooth muscle cells;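 also: sulforhodamine B total protein stain as relative cell number at 560 nm; sub-confluent cells exposed 48 h before staining; fitted both ways against DMSO so gain or loss of cell number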
[8] = read-out: Monokine induced gamma interferon (MIG), CXCL9 (gene 4283); test: BSK_CASM3C_MIG: BioMAP Diversity Plus: CASM3C Assay for Monokine induced gamma interferon (MIG) Biomarker Activity (AID 2283048); details: primary human coronary artery smooth muscle cells; actives raise or lower the signal;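 also: MIG protein level measured by ELISA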
[9] = read-out: serum amyloid A (SAA), SAA1 (gene 6288); test: BSK_CASM3C_SAA: BioMAP Diversity Plus: CASM3C Assay for serum amyloid A (SAA) Biomarker Activity (AID 2283049); details: primary human coronary artery smooth muscle cells; actives raise or lower the signal;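 also: SAA protein level quantified by ELISA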
[10] = BSK_CASM3C_SRB: Viability Assessment in the BioMAP Diversity Plus: CASM3C Assay (AID 2283050); details: primary human coronary artery smooth muscle cells;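 also: total protein by SRB staining as cytotoxicity measure in parallel cultures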
[11] = read-out: Thrombomodulin, THBD (gene 7056); test: BSK_CASM3C_Thrombomodulin: BioMAP Diversity Plus: CASM3C Assay for Thrombomodulin Biomarker Activity (AID 2283051); details: primary human coronary artery smooth muscle cells; actives raise or lower the signal;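 also: thrombomodulin protein level measured by ELISA 24 h after dosing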
[12] = read-out: Tissue Factor, F3 (gene 2152); test: BSK_CASM3C_TissueFactor: BioMAP Diversity Plus: CASM3C Assay for Tissue Factor Biomarker Activity (AID 2283052); details: primary human coronary artery smooth muscle cells; actives raise or lower the signal;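 also: cell surface tissue factor protein level read by ELISA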
[13] = read-out: Interferon-gamma inducible Protein 10 (IP10), CXCL10 (gene 3627); test: BSK_hDFCGF_IP10: BioMAP Diversity Plus: hDFCGF Assay for Interferon-gamma inducible Protein 10 (IP10) Biomarker Activity (AID 2283053); details: primary human foreskin fibroblasts; actives raise or lower the signal
Method in brief: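 Human foreskin fibroblast primary cells (hDFCGF system) were dosed with chemical and assayed at 24 h; IP-10 measured by ELISA. Activity fitted bidirectionally relative to DMSO negative control as baseline.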

[14] = read-out: Urokinase-type plasminogen activator receptor (uPAR), PLAUR (gene 5329); test: BSK_CASM3C_uPAR: BioMAP Diversity Plus: CASM3C Assay for Urokinase-type plasminogen activator receptor (uPAR) Biomarker Activity (AID 2283054); details: primary human coronary artery smooth muscle cells; actives raise or lower the signal;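 also: cell-surface uPAR protein level quantified by ELISA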
[15] = read-out: Vascular cell adhesion molecule 1 (VCAM1), VCAM1 (gene 7412); test: BSK_CASM3C_VCAM1: BioMAP Diversity Plus: CASM3C Assay for Vascular cell adhesion molecule 1 (VCAM1) Biomarker Activity (AID 2283055); details: primary human coronary artery smooth muscle cells; actives raise or lower the signal;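 also: VCAM-1 protein level quantified by ELISA on the cells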
[16] = read-out: Collagen III, COL3A1 (gene 1281); test: BSK_hDFCGF_CollagenIII: BioMAP Diversity Plus: hDFCGF Assay for Collagen III Biomarker Activity (AID 2283056); details: primary human foreskin fibroblasts; actives raise or lower the signal
Method in brief: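 hDFCGF primary human dermal fibroblasts; 24 h chemical exposure; collagen III by ELISA; bidirectional curve fit vs DMSO baseline (gain or loss of signal).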

[17] = read-out: Epidermal growth factor receptor (EGFR), EGFR (gene 1956); test: BSK_hDFCGF_EGFR: BioMAP Diversity Plus: hDFCGF Assay for Epidermal growth factor receptor (EGFR) Biomarker Activity (AID 2283057); details: primary human foreskin fibroblasts; actives raise or lower the signal
Method in brief: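 Primary human foreskin fibroblasts were exposed to compound for 24 h, after which cell-surface EGFR was quantified by ELISA. Activity was fitted bidirectionally against the DMSO negative control as baseline.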

[18] = read-out: Interleukin-8 (IL8), CXCL8 (gene 3576); test: BSK_hDFCGF_IL8: BioMAP Diversity Plus: hDFCGF Assay for Interleukin-8 (IL8) Biomarker Activity (AID 2283058); details: primary human foreskin fibroblasts; actives raise or lower the signal
Method in brief: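 ELISA read-out of IL-8 from primary human foreskin fibroblast cultures taken 24 h after dosing; values are bidirectional fits relative to DMSO vehicle.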

[19] = BSK_hDFCGF_Proliferation: Cell Proliferation Assessment in the BioMAP Diversity Plus: hDFCGF Assay (AID 2283059); details: primary human foreskin fibroblasts;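 also: curves fitted for both rise and fall of signal versus DMSO baseline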
Method in brief: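 This proliferation readout used SRB total-protein staining of human foreskin fibroblasts […], normalized to DMSO with bidirectional curve fitting.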

[20] = read-out: Macrophage colony-stimulating factor (MCSF), CSF1 (gene 1435); test: BSK_hDFCGF_MCSF: BioMAP Diversity Plus: hDFCGF Assay for Macrophage colony-stimulating factor (MCSF) Biomarker Activity (AID 2283060); details: primary human foreskin fibroblasts; actives raise or lower the signal
Method in brief: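 ELISA read-out of M-CSF in human dermal foreskin fibroblast cultures, 24 h after chemical dosing; gain or loss of signal fitted bidirectionally relative to DMSO baseline.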

Measured: AC50

CCc1c(C)cc(N)c(CC)c1N
inactive: all assays above

CCCCC(CC)COCCC#N (centres undefined)
active: [5] 0.151 µM | [13] 20 µM | [16] 24.1 µM | [19] 11.1 µM
inactive: all other assays above

c1ccc2c(c1)c1cccc3ccc4cccc2c4c31
not listed: [5]
inactive: all other assays above

OC[C@H]1O[C@H](O[C@]2(CCl)O[C@H](CCl)[C@@H](O)[C@@H]2O)[C@H](O)[C@@H](O)[C@H]1Cl
inactive: all assays above

CCCCCCCCCC=O
inactive: all assays above

CC(C)Oc1ccccc1O
active: [19] 20 µM
inactive: all other assays above

C=C(C)C(=O)O[C@H]1C[C@@H]2CC[C@@]1(C)C2(C)C
active: [1] 20 µM | [2] 22.3 µM | [3] 8.32 µM | [4] 7.53 µM | [6] 12.4 µM | [7] 23.5 µM | [8] 27.1 µM | [10] 13.2 µM | [12] 9.73 µM | [13] 35.2 µM | [14] 9.04 µM | [15] 12.1 µM | [16] 20 µM | [17] 29.4 µM | [18] 35.3 µM | [19] 13.1 µM | [20] 28.4 µM
inactive: [5] | [9] | [11]
